We go through seven compounds from PubChem BioAssay (NCI).

Compounds without any hit were thinned out: in the full panel of roughly 83,000, 20% have a hit.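 Values shown are percent growth following 48 h exposure of cells in 96-well plates to a single concentration of compound; below 10 was considered active.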 A number with no mark means an inactive call. Active and inactive are the calls of the source.

Some test systems named below: HCT-15 colon; HT29 colon; SNB-75 CNS; SNB-19 CNS; U251 CNS; PC-3 prostate; SK-MEL-5 melanoma; UACC-62 melanoma; LOX IMVI melanoma; SK-MEL-28 melanoma; SK-MEL-2 melanoma; EKVX NSCLC; SN12C renal; UO-31 renal; TK-10 renal; ACHN renal; CAKI-1 renal; A498 renal; CCRF-CEM leukemia; MOLT-4 leukemia.
What all share (experiment): NCI-60 one-dose screen, 48 h (100 = growth as untreated, 0 = no growth, -100 = all killed)
What all share (conditions): 10 µM unless noted

As for `Nc1cccc2c1CN(C1CCC(=O)NC1=O)C2=O` (stereo not given), the growth in the assay on HCT-15 colon is 105%; in the assay with HT29 colon it was 101%; in the assay on SNB-75 CNS it was 88.4%; in the assay on SNB-19 CNS it was 88.9%; in the assay with U251 CNS, 97%; with PC-3 prostate it was 91%. Besides, the growth with SK-MEL-5 melanoma is 103%; in the assay on UACC-62 melanoma, 114%; in the assay on LOX IMVI melanoma, 99.8%; with SK-MEL-28 melanoma, 111%; in the assay with SK-MEL-2 melanoma, 113%; in the assay with EKVX NSCLC, 94.7%. Besides, the growth with SN12C renal is 106%; with UO-31 renal it was 101%; in the assay with TK-10 renal, 132%; in the assay with ACHN renal it was 105%; with CAKI-1 renal it was 95.6%; with A498 renal, 84.8%. For the same compound, the values for the growth with CCRF-CEM leukemia and in the assay on MOLT-4 leukemia were 98.7% and 95.1%, respectively.

`O=S(=O)(NCCCNc1cc(-c2cn(-c3ccccc3)nc2-c2cccc(O)c2)ccn1)c1ccc(Cl)cc1`: the growth in the assay on HCT-15 colon was -5.43% (active); in the assay on HT29 colon, -32.7% (active); in the assay on SNB-75 CNS, 20.3%; with SNB-19 CNS it was 43.8%; in the assay with U251 CNS, 13.8%; in the assay with PC-3 prostate, 1.79% (active). Further, the growth is -19.5% (active) in the assay on SK-MEL-5 melanoma; 17.1% in the assay on UACC-62 melanoma; 3.96% (active) in the assay on LOX IMVI melanoma; -27.5% (active) in the assay with SK-MEL-28 melanoma; 5.9% (active) with SK-MEL-2 melanoma; 27.6% in the assay on EKVX NSCLC. For the same compound, the growth in the assay on SN12C renal was 34.5%; with UO-31 renal, 10%; with TK-10 renal, 33.5%; in the assay on ACHN renal, 17%; in the assay on CAKI-1 renal, 15.3%; in the assay with A498 renal, 26.4%. Moreover, the values for the growth with CCRF-CEM leukemia and in the assay on MOLT-4 leukemia were 11.6% and 4.49% (active), respectively.

Turning to `CCN(CC)CCSc1c2ccc(Cl)cc2nc2ccc(OC)cc12`, the growth is 47.4% with HCT-15 colon; 34.8% with HT29 colon; 110% in the assay with SNB-75 CNS; 92% with SNB-19 CNS; 93% in the assay on U251 CNS; 91.4% in the assay with PC-3 prostate. Besides, the growth is 103% in the assay with SK-MEL-5 melanoma; 93.2% in the assay on UACC-62 melanoma; 36.7% in the assay on LOX IMVI melanoma; 113% in the assay on SK-MEL-28 melanoma; 100% with SK-MEL-2 melanoma; 97.1% with EKVX NSCLC. Also, the growth in the assay with SN12C renal was 90.1%; in the assay on UO-31 renal, 88.5%; in the assay on TK-10 renal it was 84.1%; with ACHN renal, 87.6%; with CAKI-1 renal it was 91.3%; in the assay with A498 renal, 100%. Besides, the growth is 12.7% in the assay on CCRF-CEM leukemia and 48.1% in the assay with MOLT-4 leukemia.

Consider `Cc1ccc2c(c1)C(C)Cc1c(ncnc1-n1cnc3ccccc31)N2C` (stereo not given), for which the growth is 12.3% with HCT-15 colon; 4.56% (active) in the assay on HT29 colon; -10.3% (active) in the assay on SNB-75 CNS; 34% in the assay with SNB-19 CNS; 18.4% in the assay with U251 CNS; 21.9% with PC-3 prostate. For the same compound, the growth is 12.2% in the assay on SK-MEL-5 melanoma; 26% in the assay with UACC-62 melanoma; 34% with LOX IMVI melanoma; 61.8% with SK-MEL-28 melanoma; 38.6% in the assay on SK-MEL-2 melanoma; 40.1% in the assay with EKVX NSCLC. Moreover, the growth with SN12C renal is 37.5%; in the assay on UO-31 renal, 40.1%; in the assay on TK-10 renal, 13.8%; in the assay on ACHN renal, 35.4%; in the assay with CAKI-1 renal, 24.6%; with A498 renal, -16% (active). Besides, the growth is 10% with CCRF-CEM leukemia and 11.7% in the assay with MOLT-4 leukemia.

Take `Cc1cc(C(=O)CSc2nc3ccccc3c(=O)[nH]2)c(C)n1C`: the growth was 104% in the assay with HCT-15 colon; 96.6% with HT29 colon; 118% in the assay with SNB-75 CNS; 95.5% in the assay with SNB-19 CNS; 96.2% in the assay on U251 CNS; 83.9% with PC-3 prostate. In addition, the growth in the assay with SK-MEL-5 melanoma was 98.4%; in the assay on UACC-62 melanoma it was 90.5%; in the assay on LOX IMVI melanoma it was 94.7%; in the assay on SK-MEL-28 melanoma it was 121%; with SK-MEL-2 melanoma it was 87.9%; in the assay on EKVX NSCLC, 94.9%. The growth in the assay on SN12C renal is 95.4%; in the assay with UO-31 renal it was 38.9%; with TK-10 renal it was 93.1%; in the assay with ACHN renal it was 107%; in the assay on CAKI-1 renal it was 95.9%; with A498 renal, 74.6%. Further, the growth was 87.2% in the assay on CCRF-CEM leukemia and 118% with MOLT-4 leukemia.

With `COc1cc(/C=C/C(=O)c2ccccc2O)ccc1OCCCOc1cc2c(cc1OC)C(=O)N1CCC[C@H]1C=N2`, the growth was -3.51% (active) in the assay on HCT-15 colon; -41.4% (active) with HT29 colon; -57.7% (active) in the assay with SNB-75 CNS; -1.67% (active) with SNB-19 CNS; -74.7% (active) in the assay on U251 CNS; 10.7% in the assay on PC-3 prostate. The growth in the assay with SK-MEL-5 melanoma was -76.5% (active); in the assay with UACC-62 melanoma, -82.4% (active); in the assay with LOX IMVI melanoma, -60.8% (active); in the assay on SK-MEL-28 melanoma it was -64.3% (active); with SK-MEL-2 melanoma, -61.1% (active); in the assay with EKVX NSCLC, 19.7%. The growth in the assay on SN12C renal is 6.22% (active); in the assay on UO-31 renal, -54.5% (active); in the assay on TK-10 renal, -27.9% (active); in the assay on ACHN renal, -13.8% (active); in the assay on CAKI-1 renal it was -35.3% (active); in the assay with A498 renal, -68.4% (active). The values for the growth in the assay with CCRF-CEM leukemia and in the assay on MOLT-4 leukemia were 5.24% (active) and -11.2% (active), respectively.

Consider `Nc1nc(-c2cc3ccccc3o2)cc(=O)c(=O)[nH]1`, for which the growth was 103% in the assay on HCT-15 colon; 99.7% with HT29 colon; 102% in the assay on SNB-75 CNS; 86.6% in the assay on SNB-19 CNS; 91.9% in the assay on U251 CNS; 97.7% in the assay with PC-3 prostate. The growth is 90.4% in the assay on SK-MEL-5 melanoma; 94.6% in the assay with UACC-62 melanoma; 98.6% in the assay with LOX IMVI melanoma; 112% with SK-MEL-28 melanoma; 98.9% with SK-MEL-2 melanoma; 99.7% in the assay on EKVX NSCLC. The growth with SN12C renal was 106%; in the assay on UO-31 renal it was 110%; in the assay on TK-10 renal, 103%; in the assay with ACHN renal, 94.3%; in the assay with CAKI-1 renal, 91.9%; in the assay with A498 renal, 99.2%. Besides, the growth in the assay on CCRF-CEM leukemia is 84.2%; with MOLT-4 leukemia it was 96.6%.
